In PubChem BioAssay AID1259336 (Sattelle Laboratory, UCL Respiratory, Division of Medicine, …, 2017):
Calls of active or inactive are those of the source. Rule as the data show it: active = log2 fold change growth below about -1.8; inactive = the rest.

Test: C. elegans growth inhibition, whole organism, log2 fold change (AID 1259336);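 also: growth scored by imaging after five days at 20 °C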
Settings: anthelmintic screen, stronger effect = lower value

log2 fold change growth, active:
Nc1ccc(C(=O)Nc2ccc(-c3nc4ccccc4o3)cc2)cc1 -7.04

log2 fold change growth, inactive:
O=C(NC1CC1)c1ccc(CSCc2ccccc2Cl)o1 0.276
N=C(N)c1ccc(-c2cc(-c3ccccc3)on2)cc1 0.247
Brc1c(-c2ccc3c(c2)OCO3)nc2ncccn12 0.0304
O=C(c1cc2ccccc2o1)N1CCN(Cc2ccc3c(c2)OCO3)CC1 0.212
O=C(NCc1ccoc1)N1CCN(Cc2ccc3c(c2)OCO3)CC1 0.212
O=[N+]([O-])c1cn2c(n1)OC[C@@H](OCc1ccc(OC(F)(F)F)cc1)C2 -0.142
CN1CCC(c2cc(-c3ccncc3)c(-c3ccc(F)cc3)[nH]2)CC1 -0.12
Cc1cc(C)n(-c2ccc(NC(=O)C3CCN(Cc4cnc(C)s4)CC3)cc2)n1 0.442
Cc1cc(NC(=O)c2ccc(Oc3ccc(Cl)cc3O)o2)no1 0.201
COc1ccc(C2=NCCN2)cc1-c1cn(-c2cccc(C3=NCCN3)c2)nn1 0.077
C[C@H]1CCCCN1C(=O)NCCc1coc(-c2ccc(F)cc2)n1 0.0232
Oc1c(I)cc(I)c2cccnc12 0.0616
CC(C)(C)C1CCC(CC2=C(O)c3ccccc3C(=O)C2=O)CC1 (stereo not drawn) -0.0767
C[C@H](Oc1cccc(Cl)c1)C(=O)Nc1ccc2oc(-c3ccncc3)nc2c1 0.206
CC(=O)N1CCc2cc3nc(C)cc(C)c3cc21 0.139
COC[C@H](C)NC(=O)CSc1ncnc2sc(-c3ccccc3)cc12 -0.053
CCN(CC)S(=O)(=O)c1ccc(Cl)c(C(=O)Nc2ccc3nc(C)sc3c2)c1 -1.22
Cc1nc(-c2ccccn2)nc(NCCc2ccc(S(C)(=O)=O)cc2)c1Cl -0.702
CC(C)N=c1cc2n(-c3ccc(Cl)cc3)c3ccccc3nc-2cc1Nc1ccc(Cl)cc1 0.0581
COc1cc(-c2cc(-c3ccc(S(C)(=O)=O)cc3)cnc2N)ccc1O -0.318
CC1=Nc2ccc(Cl)cc2[C@H](c2ccccc2)N1CCNC(=O)CN(C)C 0.44
COc1cccc(-c2nc3c(N4CCCC4)cccc3n2C[C@H]2CCCN2)n1 0.434
COc1ccc(-c2cnc3cnc(-c4cccc(OC(C)C)c4)cn23)cc1 -0.137
Cc1nc(-c2cccc(NCc3ccccc3)c2)[nH]c1C 0.123
CN1CCCC1CCO[C@](C)(c1ccccc1)c1ccc(Cl)cc1 (stereo partly drawn) 0.213
O=C(NCc1nnc2n1CCCCC2)c1ccc(-c2ccc(F)cc2)o1 0.174
CCc1nc2ccccc2n1C[C@H](O)COc1cc(C)ccc1Cl 0.0644
CN(C)CCNC(=O)N1CCCN(c2ncnc3cc(-c4ccccc4)sc23)CC1 -0.255
Cn1ncc2c(N3CCOCC3)nc(NCCc3c[nH]c4ccccc34)nc21 0.0196
CCc1ccccc1-n1c(C)cn2c3c(=O)n([C@H](C(=O)OC)C(C)C)c(=O)n(C)c3nc12 0.456
CC(=O)Nc1ccc(NC(=O)c2cc(-c3cc(Cl)ccc3O)n[nH]2)cc1 0.254
O=C(NCCN1CCCC1)c1cc(NCCN2CCOCC2)nc2ccc(Cl)cc12 0.29
FC(F)(F)c1cnc(Sc2nnc(-c3ccncc3)o2)c(Cl)c1 -0.0782
COc1ccc2nc(C)cc(OCC(=O)Nc3ccccc3OC)c2c1 0.165
Cc1cc(C)n2nc(C(=O)Nc3cc(C(F)(F)F)ccc3N3CCOCC3)nc2n1 0.174
COc1ccc(Cl)cc1NC(=O)CN(C)C(=O)c1cnn(-c2ccccc2)n1 -0.154
CN(C)c1cc(NC(=O)Nc2ccccc2)c2ccccc2n1 0.272
